Measurements reported in PubChem BioAssay (NCATS).
Results filed as inconclusive are left out. Calls of active or inactive are those of the source. Unless noted, calls follow the shape of the dose curve; as a rule, active = well fitted curve in the direction sought with a large enough effect; inconclusive = small, poorly fitted or top-dose-only effect, or another doubt; inactive = no such curve, though single readings can be large; an effect the other way counts as inactive or inconclusive.

Columns and labels:
[1] = AP1 Signaling Pathway (AID 357; active = well fitted curve in either direction with a large enough effect, not every such curve was filed as active;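 also: ME-180 reporter cells stimulated with EGF at its EC50 level; % is scaled to controls: 0 for no effect and ±100 for the full control effect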)
Method in brief: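 In this screen, ME-180 cells in Opti-MEM with 0.5% dialyzed FBS received EC50 EGF and compound titrations for 5 h. AP-1 reporter beta-lactamase was detected via CCF4 ratio, giving AC50 for positive and negative modulators.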

[2] = NFAT Signaling Pathway (AID 444; active = well fitted curve in either direction with a large enough effect, not every such curve was filed as active;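 also: carbachol stimulus at about its EC50 of 1 µM final; % is scaled to controls: 0 for no effect and ±100 for the full control effect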); conditions: Jurkat NFAT-bla M1, carbachol, beta-lactamase ratio, 5 h; at 17.2 µM (top of the series) unless noted
Method in brief: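 Jurkat cells carrying an NFAT-driven β-lactamase reporter and co-transfected muscarinic M1 receptor were treated with compound plus carbachol (1 uM final, an EC50 level) for 5 h at 37 °C. CCF4 loading followed for 1 h at RT; 460/530 nm ratio gave %activity.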

[3] = Stat Signaling Pathway (AID 446; active = well fitted curve in either direction with a large enough effect, not every such curve was filed as active;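 also: ME-180 cervical cancer cells given 40 pM IL-6 alongside compound; SIE-controlled beta-lactamase reporter measured as 460/530 nm FRET emission ratio; % is scaled to controls: 0 for no effect and ±100 for the full control effect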)
Method in brief: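 Compound effects on IL-6-induced STAT reporter activity were measured in ME-180 cells. After overnight culture, cells were co-treated with 40 pM IL-6 for 5 hrs before beta-lactamase substrate loading at room temperature.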

[4] = target: Glucocorticoid receptor (Homo sapiens) (UniProt P04150); assay: GR-GFP Redistribution (AID 450;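 active = compounds whose dose series gives a full or clear partial fitted curve of increased nuclear translocation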; also: potency is read from the fitted curve at half-maximal effect); conditions: U2OS GR-GFP nuclear translocation, laser cytometry, 2 h
Sequence of Glucocorticoid receptor (Homo sapiens) (P04150 whole entry, looked up, the tested form may be a part): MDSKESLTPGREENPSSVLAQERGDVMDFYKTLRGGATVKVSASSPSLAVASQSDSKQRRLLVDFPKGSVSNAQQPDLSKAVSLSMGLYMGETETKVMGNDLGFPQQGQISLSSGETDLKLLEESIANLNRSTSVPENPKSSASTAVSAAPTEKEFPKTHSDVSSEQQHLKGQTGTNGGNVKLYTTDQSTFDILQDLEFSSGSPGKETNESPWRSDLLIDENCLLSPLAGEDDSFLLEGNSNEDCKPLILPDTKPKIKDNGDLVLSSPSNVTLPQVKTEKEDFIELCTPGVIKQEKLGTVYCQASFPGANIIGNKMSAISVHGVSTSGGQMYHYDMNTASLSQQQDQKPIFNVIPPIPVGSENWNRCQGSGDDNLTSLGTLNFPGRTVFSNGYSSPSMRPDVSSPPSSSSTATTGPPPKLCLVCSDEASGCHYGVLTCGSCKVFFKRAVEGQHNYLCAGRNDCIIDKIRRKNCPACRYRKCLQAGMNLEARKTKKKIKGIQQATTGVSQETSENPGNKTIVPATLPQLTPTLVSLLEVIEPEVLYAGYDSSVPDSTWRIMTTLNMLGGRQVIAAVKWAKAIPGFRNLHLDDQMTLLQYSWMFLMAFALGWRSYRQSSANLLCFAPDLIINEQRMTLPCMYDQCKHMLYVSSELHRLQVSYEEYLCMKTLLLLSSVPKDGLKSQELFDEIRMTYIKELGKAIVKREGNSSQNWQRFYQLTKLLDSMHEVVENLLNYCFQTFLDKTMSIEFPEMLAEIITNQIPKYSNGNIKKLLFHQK

[5] = target: Glucocorticoid receptor (Homo sapiens) (UniProt P04150); assay: GR-EFC Redistribution (AID 451; calls by dose curve; also: potency is read from the fitted curve at half-maximal effect); conditions: CHO-K1 GR-EFC translocation, beta-gal luminescence, 2 h
Method in brief: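 CHO-K1 cells stably expressing nuclear-localized β-gal enzyme acceptor and GR fused C-terminally to the enzyme donor fragment; ligand-driven nuclear translocation restores β-gal by complementation. Compounds titrated up to 46 uM final, 2 h at 37 °C; luminescence read.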

[6] = target: Mitogen-activated protein kinase 10 (Mus musculus) (UniProt Q61831); assay: JNK3 AlphaScreen Assay (AID 530; active = well fitted curve in either direction with a large enough effect, not every such curve was filed as active;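 also: kinase came from lysate of stimulated human HepG2 cells; signal reports phosphorylation of biotinylated GST-cJun 1-79 at Ser73 with 10 µM ATP; % is scaled to controls: 0 for no effect and ±100 for the full control effect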)
Method in brief: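 Biotinylated GST-cJun(1-79) served as substrate for JNK3 in HepG2 lysates stimulated with IL-1beta and TNF-alpha. ATP was 10 uM final, pH 7.6. Ser73 phosphorylation was quantified by AlphaScreen (680 nm excitation).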

[7] = target: 3',5'-cyclic-AMP phosphodiesterase 4B (Homo sapiens) (UniProt Q07343); assay: qHTS Assay for Inhibitors of PDE-IV (AID 607; active = well fitted activation curve with a large enough effect in the main read-out, with a control signal flat, not every such curve was filed as active; also: % of control where 0% means no effect)
Sequence of 3',5'-cyclic-AMP phosphodiesterase 4B (Homo sapiens) (Q07343 whole entry, looked up): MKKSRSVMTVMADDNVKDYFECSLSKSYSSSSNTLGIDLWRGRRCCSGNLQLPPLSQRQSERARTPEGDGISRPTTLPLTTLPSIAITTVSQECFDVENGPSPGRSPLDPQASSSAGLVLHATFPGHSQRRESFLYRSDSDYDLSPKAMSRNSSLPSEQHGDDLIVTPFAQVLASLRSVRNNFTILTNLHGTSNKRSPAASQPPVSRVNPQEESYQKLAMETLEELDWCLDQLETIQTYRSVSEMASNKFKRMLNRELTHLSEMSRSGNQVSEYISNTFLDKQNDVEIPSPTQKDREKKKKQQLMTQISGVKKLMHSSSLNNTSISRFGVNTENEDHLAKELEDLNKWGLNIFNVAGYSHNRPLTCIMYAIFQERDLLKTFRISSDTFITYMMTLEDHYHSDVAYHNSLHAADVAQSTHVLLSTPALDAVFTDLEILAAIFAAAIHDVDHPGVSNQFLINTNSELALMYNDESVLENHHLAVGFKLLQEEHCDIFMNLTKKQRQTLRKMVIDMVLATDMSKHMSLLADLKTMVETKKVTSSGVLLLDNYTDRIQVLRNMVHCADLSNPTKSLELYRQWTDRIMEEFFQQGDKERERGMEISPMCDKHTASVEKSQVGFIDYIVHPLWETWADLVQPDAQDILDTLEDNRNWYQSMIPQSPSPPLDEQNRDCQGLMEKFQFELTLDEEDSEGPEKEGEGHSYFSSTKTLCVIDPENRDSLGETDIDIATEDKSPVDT
Method in brief: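 ACTOne HEK293 cells carry a modified cAMP-gated CNG channel and express endogenous PDE4; plated 1000 cells/well, compounds up to 22.9 uM final. Membrane-potential dye fluorescence (ex 535/em 590) was read; parental cells received 10 uM forskolin + 100 uM RO 20-1724.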

[8] = qHTS Assay for Lipid Storage Modulators (AID 1519; calls by dose curve); conditions: Drosophila S3 cells, BODIPY lipid droplet/cell ratio, laser cytometry, cells loaded with oleic acid
Method in brief: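 Cells seeded at 5,000 per well were treated with compounds over a concentration series and loaded with oleic acid (400 uM, as added). Lipid droplet fluorescence (488 nm excitation, 500-530 nm channel) was read by laser-scanning cytometry and normalized to 20 uM Triacsin C.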

[9] = target: ATP-dependent 6-phosphofructokinase (Trypanosoma brucei brucei) (UniProt O15648); assay: qHTS Assay to Find Inhibitors of T. brucei phosphofructokinase: hit validation (AID 492961)
Sequence of ATP-dependent 6-phosphofructokinase (Trypanosoma brucei brucei) (O15648 whole entry, looked up): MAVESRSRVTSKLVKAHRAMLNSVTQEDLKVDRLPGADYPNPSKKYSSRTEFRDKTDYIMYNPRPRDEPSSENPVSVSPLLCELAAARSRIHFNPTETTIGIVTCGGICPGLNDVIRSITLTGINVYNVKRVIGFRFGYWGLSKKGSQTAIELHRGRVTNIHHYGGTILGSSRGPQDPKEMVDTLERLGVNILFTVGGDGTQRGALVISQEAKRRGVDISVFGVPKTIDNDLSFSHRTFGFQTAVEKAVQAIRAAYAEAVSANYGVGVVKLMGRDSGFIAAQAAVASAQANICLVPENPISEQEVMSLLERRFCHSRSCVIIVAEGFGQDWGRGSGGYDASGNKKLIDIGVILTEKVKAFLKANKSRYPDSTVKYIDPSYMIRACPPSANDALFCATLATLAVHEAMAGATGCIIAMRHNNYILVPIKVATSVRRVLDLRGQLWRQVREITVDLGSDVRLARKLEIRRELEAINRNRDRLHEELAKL
Method in brief: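 Percent activity derived from corrected luminescence, normalized between 0x and 1x enzyme controls, then fitted to concentration-response curves. Conditions: 1.25 nM PFK, 0.1 mM ATP, 0.5 mM F6P, 45 min RT.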

[10] = target: Ubiquitin carboxyl-terminal hydrolase 1 (Homo sapiens) (UniProt O94782); assay: Inhibitors of USP1/UAF1: Pilot qHTS (AID 504865);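 also: rhodamine fluorescence freed from ubiquitin-rhodamine substrate followed over time; top concentration of the series differs between compounds; % is scaled to controls: 0 for no effect and ±100 for the full control effect; nearly all actives have a fitted effect of over 35% in size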
Sequence of Ubiquitin carboxyl-terminal hydrolase 1 (Homo sapiens) (O94782 whole entry, looked up): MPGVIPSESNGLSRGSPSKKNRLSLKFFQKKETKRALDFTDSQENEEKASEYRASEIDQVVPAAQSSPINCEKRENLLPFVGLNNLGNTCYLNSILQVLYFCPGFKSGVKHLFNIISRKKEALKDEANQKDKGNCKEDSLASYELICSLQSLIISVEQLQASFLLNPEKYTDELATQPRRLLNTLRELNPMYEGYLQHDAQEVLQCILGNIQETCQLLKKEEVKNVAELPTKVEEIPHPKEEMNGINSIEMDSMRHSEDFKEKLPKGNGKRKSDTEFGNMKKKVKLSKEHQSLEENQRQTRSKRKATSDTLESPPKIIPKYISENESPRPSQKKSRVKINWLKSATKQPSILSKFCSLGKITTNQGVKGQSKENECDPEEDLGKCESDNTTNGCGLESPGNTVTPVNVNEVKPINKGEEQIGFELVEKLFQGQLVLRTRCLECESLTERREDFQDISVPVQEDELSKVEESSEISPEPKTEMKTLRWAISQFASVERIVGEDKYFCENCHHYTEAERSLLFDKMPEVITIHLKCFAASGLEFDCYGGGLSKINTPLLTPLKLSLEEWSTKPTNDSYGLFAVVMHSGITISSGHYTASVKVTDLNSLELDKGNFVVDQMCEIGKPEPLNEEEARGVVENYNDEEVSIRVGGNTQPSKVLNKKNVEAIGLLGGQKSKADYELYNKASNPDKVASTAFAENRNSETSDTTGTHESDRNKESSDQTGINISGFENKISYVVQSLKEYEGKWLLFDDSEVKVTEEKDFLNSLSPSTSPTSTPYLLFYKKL
Method in brief: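 1nM USP1/UAF1 + cpd, 15 min RT; start w/ Ub-Rho 150nM final; kinetic FL 480/540 nm, 6 reads q60 s. Buffer 50mM HEPES pH 7.8, 0.5mM EDTA, 1mM TCEP, 0.01% Tween-20, 0.1 mg/ml BSA.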

[11] = target: Luciferin 4-monooxygenase (Photinus pyralis) (UniProt P08659); assay: Biochemical firefly luciferase enzyme assay for NPC (AID 624030);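 also: purified P. pyralis luciferase at 10 nM with luciferin and ATP substrate; 0% = DMSO and -100% = full luciferase inhibition by PTC124 control; nearly all actives have a fitted effect of over 70% in size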
Sequence of Luciferin 4-monooxygenase (Photinus pyralis) (P08659 whole entry, looked up): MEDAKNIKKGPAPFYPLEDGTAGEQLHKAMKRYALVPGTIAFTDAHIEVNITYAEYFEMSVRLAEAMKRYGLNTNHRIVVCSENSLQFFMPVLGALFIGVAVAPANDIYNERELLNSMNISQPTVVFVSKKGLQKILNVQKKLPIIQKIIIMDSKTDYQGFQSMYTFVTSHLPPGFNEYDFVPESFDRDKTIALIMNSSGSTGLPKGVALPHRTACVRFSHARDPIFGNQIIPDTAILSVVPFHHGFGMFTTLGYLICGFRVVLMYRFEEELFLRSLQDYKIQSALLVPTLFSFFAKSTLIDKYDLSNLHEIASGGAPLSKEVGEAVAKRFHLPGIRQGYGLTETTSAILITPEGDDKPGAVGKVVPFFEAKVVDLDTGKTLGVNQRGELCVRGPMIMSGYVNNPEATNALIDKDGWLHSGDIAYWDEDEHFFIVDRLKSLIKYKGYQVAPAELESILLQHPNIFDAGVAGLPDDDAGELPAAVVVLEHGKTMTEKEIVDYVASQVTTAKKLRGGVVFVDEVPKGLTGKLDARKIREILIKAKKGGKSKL
Method in brief: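 Counter-screen for direct inhibition of the luciferase enzyme by approved-drug library compounds, run at 10 nM enzyme in 50 mM Tris acetate (final). Luminescence was read within 5 min of enzyme-buffer addition and normalized to PTC124 versus DMSO (0%).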

[12] = S16 Schwann cell PMP22 intronic element firefly luciferase assay (AID 624032);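 also: plate controls were DMSO for no effect and PTC124 positive control mean for full effect; nearly all actives have a fitted effect of over 30% in size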
Method in brief: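 Rat S16 Schwann cells stably carrying a PMP22 intronic element-driven Fluc reporter were seeded overnight, then exposed to compounds for 24 h at 37 °C. Luminescence was normalized to PTC124 (positive control) and DMSO (0% activity).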

[13] = qHTS profiling for inhibitors of Plasmodium falciparum proliferation (AID 504749); also: nearly all actives have a fitted effect of over 60% in size; also: potency is read from the fitted curve at half-maximal effect;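 as to activity, negative = inhibition: 0% = DMSO vehicle and full inhibition = artemisinin control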; conditions: P. falciparum in erythrocytes, SYBR Green DNA, 72 h
Method in brief: (§1)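 Fluorescence of SYBR Green-bound parasite DNA, read at 485/535 nm, served as the growth measure. Infected erythrocytes were cultured with compound 72 h; artemisinin (0.29 uM) and DMSO wells defined the normalization range.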

AS120 = assay: as above; conditions: P. falciparum in erythrocytes, SYBR Green DNA, 72 h; series mostly up to 12.8 µM
Method in brief: as §1

C2A = assay: as above; conditions: P. falciparum in erythrocytes, SYBR Green DNA, 72 h; series mostly up to 12.8 µM
Method in brief: as §1

CP238 = assay: as above; conditions: P. falciparum in erythrocytes, SYBR Green DNA, 72 h; series mostly up to 12.8 µM
Method in brief: as §1

CP250 = assay: as above; conditions: P. falciparum in erythrocytes, SYBR Green DNA, 72 h; series mostly up to 12.8 µM
Method in brief: as §1

CP252 = assay: as above; conditions: P. falciparum in erythrocytes, SYBR Green DNA, 72 h; series mostly up to 12.8 µM
Method in brief: as §1

HB3 = assay: as above; conditions: P. falciparum in erythrocytes, SYBR Green DNA, 72 h; series mostly up to 12.8 µM
Method in brief: as §1

SC27B = assay: as above; conditions: P. falciparum in erythrocytes, SYBR Green DNA, 72 h; series mostly up to 12.8 µM
Method in brief: as §1

[14] = measured here: cell count channel max response
[15] = measured here: lipid channel max response
[16] = at 12.8 µM (top of the series), parasite line A
[17] = at 12.8 µM (top of the series), parasite line B

CCN[C@@H]1CN(CCCOC)S(=O)(=O)c2sc(S(N)(=O)=O)cc21
-3.42%: max response [8, 14]
inactive: outcome [1] | activity change, negative = inhibition [2] -3.14% | outcome [3] | Potency [4] > 20.6 µM | Potency [5] > 20.6 µM | Potency [6] | outcome [7] | activity change, negative = inhibition ([8]; at 25.7 µM (top of the series)) 1.92% | outcome [9] | Potency [10] | Potency [11] | Potency [12] | activity, negative = inhibition [13, 16] -7.28% | activity, negative = inhibition [13, 17] 4.88% | Potency (AS120) | Potency (C2A) | Potency (CP238) | Potency (CP250) | Potency (CP252) | Potency (HB3) | Potency (SC27B)
-8.18%: max response [8, 15]

CC[C@H](C)C(=O)O[C@@H]1C[C@H](C)C=C2C=C[C@H](C)[C@@H](CC[C@H]3C[C@@H](O)CC(=O)O3)[C@H]21
-1.87%: max response [8, 14]
-8.58%: max response [8, 15]
inactive: outcome [1] | outcome [3] | Potency [5] > 20.6 µM | Potency [6] | outcome [7] | activity change, negative = inhibition ([8]; at 25.7 µM (top of the series)) -5.83%

CO/N=C(\C(=O)N[C@@H]1C(=O)N2C(C(=O)O)=C(COC(N)=O)CS[C@@H]12)c1ccco1
-5.14%: max response [8, 14]
-2.21%: max response [8, 15]
inactive: outcome [1] | outcome [3] | Potency [4] > 20.6 µM | Potency [5] > 20.6 µM | Potency [6] | outcome [7] | activity change, negative = inhibition ([8]; at 25.7 µM (top of the series)) 1.43% | Potency [10]

CN1CCCN([C@@H](c2ccccc2)c2ccc(Cl)cc2)CC1
4.14%: max response [8, 14]
1.38%: max response [8, 15]
inactive: outcome [1] | outcome [3] | Potency [4] > 20.6 µM | Potency [6] | activity change, negative = inhibition ([8]; at 25.7 µM (top of the series)) -4.42% | Potency [10]

COc1cc2nc(N3CCN(C(=O)[C@@H]4COc5ccccc5O4)CC3)nc(N)c2cc1OC
-1.2%: max response [8, 14]
inactive: outcome [1] | outcome [3] | Potency [6] | outcome [7] | activity change, negative = inhibition ([8]; at 25.7 µM (top of the series)) -1.08% | Potency [11] | Potency [12] | activity, negative = inhibition ([13]; at 28.7 µM (top of the series), parasite line B) -13.1% | Potency (C2A) | Potency (CP238) | Potency (CP250) | Potency (CP252) | Potency (SC27B)
-1.61%: max response [8, 15]

CCC[C@@H]1O[C@@H]2C[C@@H]3[C@H]4CCC5=CC(=O)C=C[C@@]5(C)[C@H]4[C@H](O)C[C@@]3(C)[C@@]2(C(=O)CO)O1
4.44%: max response [8, 14]
inactive: outcome [1] | outcome [3] | Potency [6] | outcome [7] | activity change, negative = inhibition ([8]; at 25.7 µM (top of the series)) -3% | outcome [9] | Potency [10] | Potency [11] | Potency [12]
active: Potency ([13]; parasite line A) 11.2 µM | Potency ([13]; parasite line B) 11.2 µM | Potency (AS120) 11.2 µM | Potency (CP250) 11.2 µM | Potency (CP252) 11.2 µM
-2.78%: max response [8, 15]

COc1ccc(CNc2ncncc2-c2ccccc2CN(C)C)c(OC)c1
inactive: outcome [1] | outcome [3] | Potency [5] > 46 µM | Potency [6] | outcome [7] | activity change, negative = inhibition ([8]; at 57.5 µM (top of the series)) 6.9%
9.69%: max response [8, 14]
19.6%: max response [8, 15]

Cc1c(C)c2c(c(C)c1O)CC[C@@](C)(C(=O)O)O2
-15.9%: max response [8, 14]
-17.6%: max response [8, 15]
inactive: outcome [1] | outcome [3] | Potency [4] > 20.6 µM | Potency [5] > 20.6 µM | Potency [6] | outcome [7] | activity change, negative = inhibition ([8]; at 25.7 µM (top of the series)) 0.436% | Potency [10]

CC(C)CC(=O)N[C@H](C(=O)N[C@H](C(=O)N[C@@H](CC(C)C)[C@H](O)CC(=O)N[C@@H](C)C(=O)N[C@@H](CC(C)C)[C@H](O)CC(=O)O)C(C)C)C(C)C
8.75%: max response [8, 15]
inactive: outcome [1] | outcome [3] | Potency [6] | outcome [7] | activity change, negative = inhibition ([8]; at 25.7 µM (top of the series)) 1.03%
20.1%: max response [8, 14]

Cc1c(O)c(=O)n(-c2ccccc2)n1C
20.7%: max response [8, 14]
19.1%: max response [8, 15]
inactive: outcome [1] | outcome [3] | Potency [4] > 20.6 µM | Potency [6] | outcome [7] | activity change, negative = inhibition ([8]; at 25.7 µM (top of the series)) -0.744% | Potency [10]

CN[C@H]1[C@H](O)[C@@H](O[C@@H]2[C@H](O)[C@@H](O[C@H]3OC(CN)=CC[C@H]3N)[C@@H](N)C[C@H]2N)OC[C@@]1(C)O
-1.73%: max response [8, 14]
inactive: outcome [1] | activity change, negative = inhibition [2] -17.3% | outcome [3] | Potency [4] > 20.6 µM | Potency [5] > 20.6 µM | Potency [6] | outcome [7] | activity change, negative = inhibition ([8]; at 25.7 µM (top of the series)) 0.656% | outcome [9] | Potency [10] | Potency [11] | Potency [12] | activity, negative = inhibition [13, 16] 3.71% | activity, negative = inhibition [13, 17] 6.19% | Potency (AS120) | Potency (C2A) | Potency (CP238) | Potency (CP250) | Potency (CP252) | Potency (HB3) | Potency (SC27B)
-0.476%: max response [8, 15]

C[C@@]1(O)CCOC(=O)C1
inactive: outcome [1] | outcome [3] | Potency [4] > 20.6 µM | Potency [5] > 20.6 µM | Potency [6] | outcome [7] | activity change, negative = inhibition ([8]; at 25.7 µM (top of the series)) -1.74% | Potency [10]
-3.45%: max response [8, 14]
-5.01%: max response [8, 15]

CN(C)c1ccc(-c2nccc(NCc3ccccc3)n2)cc1
inactive: outcome [1] | outcome [3] | Potency [4] > 46 µM | Potency [5] > 46 µM | Potency [6] | activity change, negative = inhibition ([8]; at 57.5 µM (top of the series)) 2.02% | Potency [10]
-4.09%: max response [8, 14]
-1.11%: max response [8, 15]

CCOC(=O)C1=C(C)NC(C)=C(C(=O)OC)[C@@H]1c1cccc([N+](=O)[O-])c1
-15%: max response [8, 14]
inactive: outcome [1] | outcome [3] | Potency [6] | outcome [7] | activity change, negative = inhibition ([8]; at 25.7 µM (top of the series)) 0.673% | Potency [10]
-22.2%: max response [8, 15]

CC(=O)[C@@H]1CC[C@@H]2[C@@H]3C[C@H](C)C4=CC(=O)CC[C@@]4(C)[C@H]3[C@H](O)C[C@]21C
active: Potency [4] 0.0015 µM
-15.5%: max response [8, 15]
inactive: outcome [1] | outcome [3] | Potency [6] | outcome [7] | activity change, negative = inhibition ([8]; at 25.7 µM (top of the series)) -5.46% | outcome [9] | Potency [10] | Potency [11] | Potency [12] | activity, negative = inhibition [13, 16] 0.756% | activity, negative = inhibition [13, 17] -6.03% | Potency (AS120) | Potency (C2A) | Potency (CP238) | Potency (CP250) | Potency (CP252) | Potency (HB3) | Potency (SC27B)
-5.95%: max response [8, 14]
